PubChem BioAssay
Activity calls are given as the source filed them.

What was measured:
[1] = compound effects on lung adenocarcinoma cell viability – A549, calcein-AM fluorescence, 48 h, basal, profiling panel (AID 1162); conditions: higher = more signal
[2] = compound effects on differentiated 3T3-L1 adipocyte viability – cell-based, 3T3-L1 adipocytes, calcein-AM fluorescence, 48 h, basal, profiling panel (AID 1163); conditions: 3T3-L1 adipocytes viability, higher = more signal
[3] = compound effects on hepatocellular carcinoma cell viability – HepG2, calcein-AM fluorescence, 48 h, basal, profiling panel (AID 1164); conditions: higher = more signal
[4] = compound effects on multiple myeloma cell viability – MM1S, calcein-AM fluorescence, 48 h, basal, profiling panel (AID 1165); conditions: higher = more signal
[5] = calcein-AM signal in unstimulated myeloma cells – cell-based, calcein-AM fluorescence, 48 h, PK04 Diversity Set, profiling panel (AID 1166); conditions: RPMI8226 myeloma viability, higher = more signal;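 note: cells grown under basal conditions without added stimulus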
[6] = JC-1 mitochondrial signal, unstimulated HepG2 cells – cell-based, JC-1 fluorescence, 24 h, 100 nL compound, profiling panel (AID 1167); conditions: HepG2 mitochondrial potential, higher = more signal
[7] = JC-1 mitochondrial signal, unstimulated adipocytes – cell-based, JC-1 fluorescence, 3T3-L1 adipocytes, 24 h, 100 nL compound, profiling panel (AID 1168); conditions: JC-1 mitochondrial fluorescence, higher = more signal, called active from +8 up or from −8 down
[8] = JC-1 mitochondrial signal, unstimulated myeloma cells – cell-based, JC-1 fluorescence, RPMI8226, 24 h, 100 nL compound, profiling panel (AID 1169); conditions: JC-1 mitochondrial potential fluorescence, higher = more signal
[9] = JC-1 mitochondrial signal, unstimulated MM1S myeloma – cell-based, JC-1 fluorescence, 24 h, 100 nL compound, profiling panel (AID 1170); conditions: MM1S mitochondrial potential, higher = more signal
[10] = resazurin metabolic signal in A549 cells – cell-based, resazurin fluorescence, 24 h, PK04 Diversity Set, profiling panel (AID 1171); conditions: A549 viability, higher = more signal, called active from +8 up or from −8 down
Note: test concentration not given here.

Row | Structure (SMILES) | z-score [1] | z-score [2] | z-score [3] | z-score [4] | z-score [5] | z-score [6] | z-score [7] | z-score [8] | z-score [9] | z-score [10]
1 | CO[C@@H]1COC(=O)[C@H](C)NC(=O)CC=C[C@@H](C)[C@H](NS(=O)(=O)c2ccc(C)cc2)COC(=O)CC=C[C@@H]1C | 0.286 | 0.624 | 0.129 | 0.287 | -0.0803 | 0.596 | 0.523 (inactive) | -0.296 | 0.203 | 0.589 (inactive)
2 | C=C(CCCC)/C(=C/C[C@@H](OC(=O)c1ccncc1)c1cccc(OCCO)c1)c1cc(C(=O)OC)ccc1OC | 1.25 | -0.209 | 0.872 | -2.25 | -2.99 | 2.91 | 0.244 (inactive) | 0.0948 | -0.132 | 0.767 (inactive)
3 | COCCOC(=O)N1C(=O)[C@@]2(c3cc(C#CCC(C(=O)OC)C(=O)OC)ccc31)[C@H](c1ccccc1OCCO)N1[C@H](c3ccccc3)[C@H](c3ccccc3)OC(=O)[C@H]1[C@@H]2C(=O)N1CCCCCCC1 | 0.579 | -0.219 | 0.779 | -0.895 | 0.103 | 0.335 | 2.19 (inactive) | -0.641 | -1.34 | 0.719 (inactive)
4 | COCC(=C=CC[C@H](O)c1ccc(OCCO)cc1)C[C@H](O)c1ccccn1 | 0.905 | -0.518 | 0.0126 | 0.682 | 0.237 | 1.79 | 1.09 (inactive) | -0.145 | -0.116 | 1.02 (inactive)
5 | C=C(CCCC)/C(=C/C[C@@H](OC(=O)c1ccncc1)c1ccc(CO)o1)c1cnc2ccccc2c1 | 1.18 | 0.282 | -0.284 | -2.48 | -1.18 | -0.526 | -0.586 (inactive) | -0.287 | 1 | -0.0271 (inactive)
6 | C=C(C(=O)CC[C@H](OC(=O)c1ccccc1-c1ccccc1C(=O)O)c1ccc(CO)o1)C(C)C | -0.473 | -0.284 | -0.396 | -0.263 | 0.0025 | -0.906 | -0.244 (inactive) | 0.374 | 0.668 | 0.529 (inactive)
7 | O=C1OCC=C[C@H]2OC34C=CCN(Cc5ccccc5)C(=O)[C@H]3N(CCO)C(=O)[C@@H]4[C@@H]12 (stereo not given in full) | 0.125 | 0.474 | -0.885 | 1.12 | 0.44 | -0.255 | 0.367 (inactive) | -0.0019 | -0.216 | 0.54 (inactive)
8 | CO[C@]12C=C(Br)[C@@H](C[C@@H]1c1ccccc1)[C@@]1(CO1)C2=O | -1.08 | 1.18 | -1.08 | -2.34 | -1.62 | -0.143 | 1.12 (inactive) | -0.376 | 0.0484 | -0.446 (inactive)
9 | O=C(NCc1ccccc1)c1ccc(Br)cc1[N+](=O)[O-] | -0.787 | 0.0153 | 0.0565 | -0.0086 | 0.287 | -0.0457 | 0.346 (inactive) | -0.745 | 0.189 | 0.0828 (inactive)
10 | C#CCCCON=C1C[C@@H](O)[C@@H](O)[C@@H]2[C@@H]3C(=O)N(Cc4ccc5c(c4)OCO5)C(=O)[C@@H]3CC[C@@H]12 | 0.347 | -1.2 | -0.61 | 1.03 | 0.351 | 0.722 | 1.44 (inactive) | 0.412 | -1.46 | 0.414 (inactive)
11 | CC1CC/C=C\[C@H]2OC34C=CCN(Cn5nnc6ccccc65)C(=O)[C@H]3N(C(C)CO)C(=O)[C@@H]4C2C(=O)O1 (stereo not given in full) | 0.151 | -0.14 | 0.203 | 0.835 | 0.182 | 0.236 | -0.087 (inactive) | 0.128 | -0.731 | 0.0113 (inactive)
12 | CC(C)[Si]1(C(C)C)O[C@@H](c2ccccc2)c2cc(C3CC3)nc(-c3ccc(Oc4ccccc4)cc3)c21 | -0.654 | 1.31 | 0.0626 | -0.964 | 0.391 | 0.484 | 0.924 (inactive) | 0.38 | 0.484 | 1.6 (inactive)
13 | O=C(NCC(O)CO)[C@]1(Cc2ccccc2)N=C(c2ccc(OCCCO)cc2)O[C@@H]1c1ccccc1 (stereo not given in full) | -0.798 | 1.91 | -2.22 | -1.26 | -1.08 | -1.81 | 1.03 (inactive) | 0.159 | 0.245 | 0.519 (inactive)
14 | CO[C@H]1COC(=O)[C@H](C)NC(=O)CC=C[C@@H](C)[C@H](NS(=O)(=O)c2ccc(C)cc2)COC(=O)[C@@H](OCc2ccccc2)C=C[C@@H]1C | 0.0987 | 0.901 | 0.0331 | -0.31 | 0.102 | 1.04 | 0.315 (inactive) | -0.729 | 1.02 | 0.559 (inactive)
15 | COC(=O)Cn1c(C(=O)N2CCCC2)cc2c1C[C@H]1CN(C(=O)c3ccccc3)[C@@](Cc3ccccc3)(C(=O)OC)[C@@H]21 | -0.162 | 0.0052 | 0.513 | 0.875 | -0.256 | 0.876 | 0.385 (inactive) | -0.0618 | -1.25 | 0.359 (inactive)
16 | CC/C=C/C(=O)N(C[C@@H]1CCCO1)[C@@H]1CC(C(=O)NCCO)=C[C@H](Oc2c(I)cc(CO)cc2OC)[C@H]1O | 1.65 | 0.407 | 0.362 | 0.0808 | 0.587 | 2.48 | 1.32 (inactive) | -0.0319 | 0.265 | 1.07 (inactive)

Row | Structure (SMILES) | z-score [1] | z-score [2] | z-score [3] | z-score [4] | z-score [5] | z-score [6] | z-score [7] | z-score [8] | z-score [9] | z-score [10]
17 | COC(=O)[C@@]1(Cc2ccc(OC)cc2)[C@H]2c3cc(C(=O)N(C)C)n(CCc4ccc(OC)c(Br)c4)c3C[C@H]2CN1C(=O)c1ccccc1 | -1.55 | -1.08 | -0.992 | -1.6 | -4.57 | 2.92 | -1.39 (inactive) | -0.855 | -2.23 | -1.39 (inactive)
18 | C=C(CCCC)/C(=C/C[C@H](OC(=O)c1ccncc1)c1cccc(OCCO)c1)c1cc(C(=O)OC)ccc1OC | 0.215 | 2.52 | 0.0827 | -1.78 | -1.93 | 4.13 | -0.174 (inactive) | -0.337 | -0.342 | 2.6 (inactive)
19 | COCCOC(=O)N1C(=O)[C@@]2(c3cc(C#CCNC(N)=O)ccc31)[C@H](C(=O)N1CCCCCCC1)[C@H]1C(=O)O[C@H](c3ccccc3)[C@H](c3ccccc3)N1[C@@H]2c1ccccc1OCCO | 1.01 | -0.177 | 1.04 | 1.38 | 0.767 | -1.3 | 0.315 (inactive) | -0.587 | -1.57 | -0.307 (inactive)
20 | O=C1C2C=CC(C(O)C#Cc3ccccc3)N(Nc3ccccc3)C2C(=O)N1c1ccccc1 (stereo not given) | -0.284 | -1.26 | -0.374 | 0.0195 | -0.619 | -1.53 | -0.869 (inactive) | -0.449 | -0.41 | 0.0504 (inactive)
21 | O=C/C=C/c1ccc(/C=C/c2ccccc2)cc1 | 1 | -0.111 | -0.167 | -3.21 | -4.46 | -0.228 | 1.26 (inactive) | -0.949 | -2.1 | 0.22 (inactive)
22 | COCCOC(=O)N1C(=O)[C@@]2(c3cc(C#CCCO)ccc31)[C@H](C(=O)N1CCCCCCC1)[C@H]1C(=O)O[C@H](c3ccccc3)[C@H](c3ccccc3)N1[C@@H]2c1ccc(O)cc1 | 1.53 | 0.843 | 1.87 | 0.555 | -0.479 | 0.538 | 2.37 (inactive) | -1.04 | 0.0272 | 0.641 (inactive)
23 | CCCC=C(CCC)[C@@H](NS(=O)(=O)c1cccc(C(F)(F)F)c1)c1ccc(C(=O)OC)cc1 | -0.336 | -0.0748 | -1.07 | -0.008 | -0.341 | -1.25 | -0.413 (inactive) | 0.0542 | -1.04 | 0.206 (inactive)
24 | C=C(COC)/C(=C/C[C@H](OC(C)=O)c1ccc(OCCO)cc1)c1cnc2ccccc2c1 | 0.373 | 1.18 | -0.141 | -1.53 | 1.07 | 2.07 | 1.2 (inactive) | 0.23 | 0.278 | 0.715 (inactive)
25 | CO[C@H]1COC(=O)[C@H](CCSC)NC(=O)CC=C[C@@H](C)COC(=O)[C@@H](OCc2ccccc2)C=C[C@@H]1C | 0.349 | 0.507 | 0.0042 | 0.199 | -0.358 | 0.842 | 1.23 (inactive) | 0.365 | 1.34 | 0.613 (inactive)
26 | CC(C)(C)OC(=O)CC[C@]1(C(=O)N2CCCCC2)N=C(c2ccc(OCCCO)cc2)O[C@H]1c1ccccc1 | 2.04 | 1.24 | 1.01 | 0.523 | -1.04 | 2.2 | 2.09 (inactive) | -0.123 | 0.317 | -0.354 (inactive)
27 | O=C1NC(=O)C2C1C=CC(C(O)C=Cc1ccc([N+](=O)[O-])cc1)N2Nc1ccccn1 (stereo not given) | 0.183 | -1.49 | 0.324 | -0.141 | -0.411 | -0.249 | -0.304 (inactive) | 0.412 | 0.423 | -0.355 (inactive)
28 | CCN1C(C)=C(C(=O)OC)[C@@H](c2ccccc2)N2C(=O)[C@@]3(C(=O)OC)O[C@@]12[C@@H]1C(=O)CCC[C@@H]13 | -0.195 | 0.955 | -0.369 | 0.853 | 0.476 | 0.638 | 0.881 (inactive) | 0.538 | 0.29 | 0.282 (inactive)
29 | C[C@@H]1CC[C@H]2C(=O)N3CCC[C@H]3C(=O)N2[C@H]1c1ccc(Br)cc1 | 1.09 | -0.0296 | 0.0327 | 0.517 | 0.0262 | 0.412 | 1.02 (inactive) | -0.167 | 0.324 | 0.673 (inactive)
30 | Cc1ccc(S(=O)(=O)c2cc3oc2CC[C@@H](CO)NC(=O)N(C)Cc2cn(nn2)C[C@H](Cc2ccccc2)NC3=O)cc1 | 1.66 | -0.129 | 0.372 | -0.971 | 1.28 | 1.35 | 0.856 (inactive) | 0.501 | 0.536 | 1.39 (inactive)
31 | CCCCCCc1nc(C2CC2)c(C)c2c1[Si](C(C)C)(C(C)C)OC2 | 0.632 | 2.88 | -0.693 | -0.155 | -0.499 | 0.366 | 1.56 (inactive) | 0.296 | 0.419 | -0.207 (inactive)
